Source: PubChem BioAssay (National Center for Advancing Translational Sciences (NCATS))
Abeta rescue – A-beta toxicity reversal in yeast; AID 1347071; yeast expressing A-beta42, growth rescue, OD600, 48 h; response scale: 0% DMSO, 100% iron-clioquinol control; Potency, µM (doses to about 46.1 µM), usual class: activators; hit rate 0.063% among 410,000; further: nearly all actives have a fitted effect of over 55% in size
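Yeast A-beta toxicity model in growth medium with pinned compounds, 48 h at 30 C; growth read as absorbance at 600 nm. Normalized to FeCl3/clioquinol equimolar mix (positive) and DMSO (negative).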
FUS yeast rescue – FUS proteinopathy suppression in yeast; S. cerevisiae FUS-expressing, growth rescue, OD600, 24 h; Potency, µM (titrated, usually from 76.6 µM), hits mostly activators; hit rate 0.24% among 390,000; AID 1347120;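 further: plate controls were DMSO vehicle for no effect and reference control for full effect; nearly all actives have a fitted effect of over 55% in size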
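Galactose (2%) drives FUS expression in yeast precultured in raffinose; seeding density OD 0.005. Test compounds incubated 24hr at 30C and 99% humidity before absorbance at 600 nm was measured.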
Mito fusion yeast – inhibitors of mitochondrial division or activators of mitochondrial fusion | Potency, µM (series often up to 46.1 µM), for inactives: top-dose growth rescue (activation), usual class: activators | S. cerevisiae fusion-defective mutant growth rescue, CellTiterGlo 48 h | hit rate 0.23% among 320,000 | AID 485298; further: % of control where 0% means no effect; nearly all actives have a fitted effect of over 45% in size
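Read-out: ATP-based luminescence (CellTiterGlo, 10 min ambient) reporting growth of fusion-defective ts yeast after 48 hours at 37C on glycerol/ethanol YPEG medium in the presence of compound.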
aSyn rescue – inhibitors of alpha-synuclein toxicity in yeast | Yeast expressing alpha-synuclein, growth rescue, BacTiter-Glo, 24 h | Potency, µM (highest dose often 46.1 µM), for the others: at the highest dose growth rescue (activation), most hits filed as activators | hit rate 0.14% among 370,000 | AID 652106; further: % of control where 0% means no effect; nearly all actives have a fitted effect of over 65% in size
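Rescue of yeast growth: cells expressing toxic alpha-synuclein, induced in galactose at OD600 0.02, incubated with compound 24 h at 30 C. ATP luminescence quantified growth; inhibitors of toxicity appear as activators.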
TDP43 rescue – rescues yeast growth from TDP-43 toxicity | TDP-43 expressing yeast growth rescue, BacTiter-Glo, 24 h | Potency, µM (series often up to 46.1 µM), without a hit: at the top dose growth rescue (activation), usual class: activators | hit rate 1.8% among 410,000 | AID 652104; further: % of control where 0% means no effect; nearly all actives have a fitted effect of over 50% in size
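Galactose-induced TDP-43 yeast, OD600=0.02, compound pinned; 24 hr, 30 deg C; BacTiter-Glo luminescence for growth. Inhibitors of TDP-43 toxicity read as activators.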
Starred values were filed as active, the others as inactive; i = inactive; ? = inconclusive; . = not tested or not shown; ! = not confirmed by another sample; [ ] = dose if it differs, or a comment. The list is not random: actives were taken first. Their share in the collection is about 2.2%. The call rests on the fitted dose curve; in most records, active means well fitted curve in the direction sought with a large enough effect; inconclusive means small, poorly fitted or top-dose-only effect, or another doubt; inactive means no such curve, though single readings can be large; an effect the other way counts as inactive or inconclusive. Potency means the concentration at half of the fitted maximal effect.

SMILES	Abeta rescue	FUS yeast rescue	Mito fusion yeast	aSyn rescue	TDP43 rescue
C[C@H]1[C@H](NC(=O)c2ccc(Cl)c(Cl)c2)CC[C@@]23CCCN2C(=O)CCC[C@@H]13	.	i	.	.	.
NC(=O)c1cn(-c2ccccc2)nc1-c1cccnc1	i	i	-3.2%	0.2%	12.6µM*
O=CNc1ccc2c(c1)Cc1cc([N+](=O)[O-])ccc1-2	i	i	.	15.5%	22.4µM*
Cc1c(C(=O)NCCc2ccc(Cl)cc2)sc2nc3n(c(=O)c12)CCCC3	i	?	.	.	17.8µM*
CCO[C@H]1OC(C(=O)Nc2ccccc2)=C[C@@H](c2ccc(C(F)(F)F)cc2)[C@@H]1CCCO	i	i	2.4%	?	35.5µM*
NC(=O)[C@@H]1CC2(CC(c3cccc(NC(=O)COc4ccc(Cl)cc4)c3)=NO2)CN1C(=O)COc1ccc(Cl)cc1 (some centres not stated)	i	17.8µM*	2.3%	1.2%	-22.3%
Cc1cccc(C)c1NC(=O)CN(C)C(=O)c1ccccc1Sc1ccccc1C#N	i	i	2.8%	0.6%	12.9%
CC(C)N(Cc1ccccc1)C(=O)c1cc2ccc3cccnc3c2[nH]1	i	i	.	.	22.4µM*
O=C1CCCc2c1[nH]c1ccccc21	i	i	4.9%	-0.3%	21.4%
O=C(COC(=O)C1(c2ccccc2F)CCCC1)NCc1ccc2c(c1)OCO2	i	.	?	18.6%	15.8µM*
O=C(Nc1nc2ccccc2n1CCN1CCOCC1)c1cccc([N+](=O)[O-])c1	.	.	4.7%	-13.6%	.
Cc1ccccc1NC1=C(Cl)C(=O)OC1OC(=O)c1ccccc1C (configuration not stated)	i	i	-1.3%	5.6%	20µM*
CC(=O)Oc1ccc(Oc2ccc(-c3noc(C)n3)cc2)cc1	i	i	10.0%	-12.5%	11.2µM*
CCOc1ccccc1CNC(=O)c1ccc(Sc2ccc(Cl)cc2)c(NC(C)=O)c1	i	.	?	4.1%	12.6µM*
COc1ccc(NC(=O)N(C)C[C@H]2Oc3c(NC(=O)Nc4ccccc4)cccc3C(=O)N([C@H](C)CO)C[C@@H]2C)cc1	i	i	.	-0.7%	6.8%
O=C(c1ccccc1)c1ccc(C(=O)N2CCN(c3ccccc3Cl)CC2)cc1	i	?	24.4%	1.1%	11.2µM*
Cc1ccc2oc(=O)n(CCNC(=O)Nc3ccc(Cl)cc3)c2c1	i	i	.	.	19.0%
COc1cc(/C=C/c2onc(C)c2[N+](=O)[O-])cc(OC)c1OC	i	i	.	6.4%	20.3%
CCOC(=O)N1CCN(c2c(-c3ccc(C(C)C)cc3)c(=O)c2=O)CC1	i	i	-4.2%	-0.4%	20µM*
O=C(/C=C/c1ccc(Cl)cc1Cl)c1nc2ccccc2[nH]1	i	i	1.3%	25.4%	11.2µM*
O=C(Nc1cccc(NC(=O)c2ccc(-c3ccc(Br)cc3)o2)c1)c1ccccc1	i	i	-3.7%	1.3%	-6.4%
O=C1CC(O)(C(F)(F)F)Oc2c1ccc1ccccc21 (configuration not stated)	i	i	27.9%	12.6µM*	14.4%
CCc1ccc(NC(=O)CCCn2nc(CC)n3c(cc4occc43)c2=O)cc1	i	i	8.3%	9.2%	23.4%
CCn1ccc2cc(S(=O)(=O)N3CCCN(C(=O)Nc4cccc(SC)c4)CC3)ccc21	i	i	.	0.3%	24.3%
CCSc1cc(C)nc2ncnn12	i	i	-3.4%	-1.9%	9.0%
SMILES	Abeta rescue	FUS yeast rescue	Mito fusion yeast	aSyn rescue	TDP43 rescue
O=C(CCCC(=O)c1ccccc1)Nc1ccc(F)cc1	i	i	5.0%	-8.3%	5.62µM*
COC(=O)[C@@]12CCCCN1[C@H](c1ccc(-c3ccc4c(c3)OCO4)c(OC)c1)[C@@H]1C(=O)N(C)C(=O)[C@@H]12	i	11.2µM*	?	14.8%	12.6µM*
CCN(CC)c1ccc(C(=O)Nc2ccccc2)cc1[N+](=O)[O-]	i	i	18.2%	3.7%	25.1µM*
COc1cccc(CNC(=O)c2cnc3sc(N4CCCC4)nn3c2=O)c1OC	i	i	.	.	19.6%
COc1cc(/C=C(\C#N)C(N)=O)ccc1OS(=O)(=O)c1ccc(C)cc1	i	i	2.4%	-5.7%	17.8µM*
O=C(NCc1ccccc1)c1nc(S(=O)(=O)Cc2ccccc2)ncc1Cl	i	i	-24.2%	21.2%	10µM*
CCOc1ccccc1C(=O)N(Cc1cccs1)c1ccc(Cl)cc1	i	i	.	.	22.4µM*
CCN(CC)c1ccc(NC(=O)c2c(C)nn(-c3ccc(F)cc3)c2-n2cccc2)c(C)c1	i	i	.	-4.0%	23.5%
CNc1nc(N)c([N+](=O)[O-])c(Nc2ccccc2OC)n1	i	i	-64.4%	12.7%	2.51µM*
O=C(COC(=O)/C=C/c1ccco1)NCc1ccc2c(c1)OCO2	i	i	9.6%	-0.7%	15.8µM*
Cn1cc(-c2coc3c(C(=O)Nc4ccccc4)cccc23)cn1	i	i	.	?	-2.8%
COc1cccc(C(=O)Nc2ccccc2-c2nnc(-c3cc(OC)ccc3Br)o2)c1	i	i	.	-5.2%	-11.2%
CSCCC(C(=O)N(C)CC(=O)Nc1cccc(F)c1)N1C(=O)c2ccccc2C1=O (configuration not stated)	i	i	-2.4%	-5.1%[1.84 µM]	0.0%
C/C(=N\Nc1ccc([N+](=O)[O-])cc1)c1cccc(N)c1	i	i	-6.3%	3.9%	14.1µM*
CC(C)c1ccc(-n2cnn(-c3ncccc3[N+](=O)[O-])c2=O)cc1	i	i	-2.4%	-3.0%	11.2µM*
COCCCN(C(C)=O)c1nc(-c2ccc(OC)cc2)cs1	i	i	2.4%	-6.1%	11.2µM*
COc1ccc(-n2nc([N+](=O)[O-])c(=NCCc3ccc(C)cc3)n2O)cc1	i	i	1.9%	0.5%	?
COc1cc(OC)cc(C(=O)Nc2ccc(Nc3ccccc3)cc2)c1	i	25.1µM*	-2.3%	8.7%	-17.7%
Cc1csc(NC(=O)c2cc3c(s2)CCCCC3)n1	i	i	18.0%	-34.6%	-1.1%
O=C(Nc1ccc(Nc2ccccc2)cc1)C(Cl)(Cl)Cl	i	.	?	1.3%	35.5µM*
Cc1nc2c(C(=O)NCCc3ccc(Cl)cc3)cnn2c(C)c1Cc1ccc(F)cc1	i	31.6µM*	.	.	20µM*
CC1(C(=O)NCc2ccc(F)cc2)Oc2ccccc2NC1=O (configuration not stated)	i	i	?	-6.8%	-14.1%
COc1cc(Nc2ncnc3onc(-c4ccc(Cl)cc4)c23)cc(OC)c1	i	i	.	0.2%	16.9%
CC(=O)N1CCc2cc(CNS(=O)(=O)c3cccs3)ccc21	i	i	.	.	17.7%
CCCN1CCOC(CC(=O)Nc2ccc([N+](=O)[O-])cc2)C1=O (configuration not stated)	i	i	-5.7%	2.7%	20µM*
O=C(Nc1ccccc1)O/N=C/c1ccc(F)cc1	i	i	-3.8%	-12.6%	10µM*
